# Screens: PubChem, National Center for Advancing Translational Sciences (NCATS)
# In the library only some 9.2% were active in any assay of this set; here they are far more common.
# Rab9 promoter act: Rab9 promoter activation; Huh7 Rab9 promoter-luciferase reporter, luminescence, 24 h; 2.8% of 320,000 active; Potency, µM (top dose mostly 9.22 µM), without a hit: at the top dose activation, negative = inhibition, usual class: activators; AID 485297; also: % of control where 0% means no effect; nearly all actives have a fitted effect of over 60% in size
#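 Promoter activation is measured as luciferase luminescence in Huh7 cells stably transfected with a Rab9 promoter–luciferase construct, following 24 h compound exposure at 37 °C and 10 min reagent incubation at ambient temperature.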
# ELG1 genotoxic: inducers of genotoxicity in HEK293T ELG1-luciferase cells | HEK293T ELG1-luciferase reporter, luminescence, 16 h | Potency, µM (highest dose often 46 µM), without a hit: at the highest dose activity change, positive = activation, usual class: activators | 1.3% of 330,000 active; also: % of control where 0% means no effect; nearly all actives have a fitted effect of over 60% in size
#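 DMSO vehicle served as control against compound-treated ELG1-luciferase HEK293T cells; exposure lasted 16 hr at 37 °C and 5% CO2, followed by ONE-Glo luminescence detection after 30 min.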
# NPC1 prom act: activates the NPC1 promoter; Huh7 NPC1 promoter luciferase reporter, 24 h; Potency, µM (titrated, usually from 9.22 µM), for inactives: top-dose activation, actives largely listed as activators; 2.4% of 320,000 active; AID 485313; also: % of control where 0% means no effect; nearly all actives have a fitted effect of over 60% in size
#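 Stably transfected Huh7 (NPC1 promoter→luciferase), 1500 cells/well in Opti-MEM + 10% FBS, 2 h settle, then compound 24 h at 37 °C. Luminescence after 10 min with Amplite reagent.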
# ELG1 DNA repair: inhibitors of ELG1-dependent DNA repair in HEK293T cells | 2.3% of 330,000 active | AID 504467 | Potency, µM (doses to about 46.1 µM), for inactives: at the top dose activity change, negative = inhibition, hits mostly inhibitors | HEK293T ELG1-luciferase reporter, luminescence, 16 h; DNA damage induced by 5-fluorouridine; also: % is scaled to controls: 0 for no effect and ±100 for the full control effect; nearly all actives have a fitted effect of over 55% in size
#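 Luminescence from the luciferase reporter, measured 30 min after ONE-Glo reagent at room temperature, was the read-out. Beforehand, 2,000 cells per well were exposed for 16 hr at 37 °C to 5-fluorouridine together with compound or vehicle.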
# SMN2 splice enh: SMN2 splice variant enhancement | HEK293 SMN2-luciferase splicing reporter, luminescence, 30-36 h | Potency, µM (doses to about 46.1 µM), for the others: top-dose activity change, positive = activation, usual class: activators | 2.8% of 210,000 active | AID 1458; also: % of control where 0% means no effect; nearly all actives have a fitted effect of over 55% in size
#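 qHTS luciferase splicing reporter: luminescence rises when SMN2 exon 7 is included in transfected HEK293 cells. Compound exposure lasted 30-36 h at 37C, with 4.5 mM final sodium butyrate as control, followed by a ONE-Glo read.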
# FLuc counter: firefly luciferase modulation, counter-screen for miR-21 project; Potency, µM (doses to about 57.5 µM), without a hit: top-dose activity change, negative = inhibition, usual class: inhibitors; 6.9% of 360,000 active; purified FLuc, Km substrates, luminescence inhibition;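 also: plate controls were vehicle for no effect and reference inhibitor for full effect; nearly all actives have a fitted effect of over 55% in size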
# Target sequence (P08659 whole entry, looked up): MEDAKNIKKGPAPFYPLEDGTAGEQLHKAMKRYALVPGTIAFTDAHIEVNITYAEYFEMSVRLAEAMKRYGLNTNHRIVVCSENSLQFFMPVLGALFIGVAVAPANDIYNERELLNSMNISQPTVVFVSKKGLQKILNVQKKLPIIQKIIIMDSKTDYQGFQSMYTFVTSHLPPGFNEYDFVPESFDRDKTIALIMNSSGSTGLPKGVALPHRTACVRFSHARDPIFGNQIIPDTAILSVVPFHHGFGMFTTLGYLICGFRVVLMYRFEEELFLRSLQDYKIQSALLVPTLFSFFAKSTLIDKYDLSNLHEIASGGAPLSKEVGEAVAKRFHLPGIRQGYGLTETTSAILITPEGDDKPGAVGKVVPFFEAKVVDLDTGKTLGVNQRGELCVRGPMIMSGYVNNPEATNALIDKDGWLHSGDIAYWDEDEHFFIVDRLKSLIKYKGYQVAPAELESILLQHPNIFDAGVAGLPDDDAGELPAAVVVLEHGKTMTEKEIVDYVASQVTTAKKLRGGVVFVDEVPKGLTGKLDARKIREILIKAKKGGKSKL
#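 Biochemical qHTS of compounds, final roughly 60 µM downward over six points, against 10 nM purified firefly luciferase using Km concentrations of substrates (10 uM D-luciferin, 10 uM ATP) in Tris acetate pH 7.5 buffer; luminescence output.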
# * = called active by the depositor; ? = inconclusive; nt = not tested or not shown. Calls follow the shape of the dose curve; as a rule, active = well fitted curve in the direction sought with a large enough effect; inconclusive = small, poorly fitted or top-dose-only effect, or another doubt; inactive = no such curve, though single readings can be large; an effect the other way counts as inactive or inconclusive. Potency is read from the fitted curve at half-maximal effect.
SMILES,Rab9 promoter act,ELG1 genotoxic,NPC1 prom act,ELG1 DNA repair,SMN2 splice enh,FLuc counter
CCOCCCNC(=O)c1ccc(OC)c(OC2CCN(C(C)C)CC2)c1,-2%,-1%,-3%,6%,nt,-5%
O=c1c(/C=N\NS(=O)(=O)c2ccccc2)coc2ccc(Cl)cc12,8%,-18%,11%,15µM*,nt,-2%
CC(=O)c1ccsc1B(O)O,nt,nt,nt,nt,-3%,nt
COc1ccc(C2CC(c3ccc(Cl)cc3)=NN2C(C)=O)cc1 (stereo not given),?,15%,?,?,nt,24µM*
Nc1ccccc1-c1nnc(SCC(=O)Nc2ccccc2OC(F)F)[nH]c1=O,nt,3%,nt,6%,nt,nt
COc1ccccc1C(=O)C1CCCN(C(=O)c2cn3cc(Cl)ccc3n2)C1 (stereo not given),-3%,3%,-4%,?,nt,13µM*
Cc1c(C(=O)N2CCC(Cc3ccccc3)CC2)cccc1[N+](=O)[O-],2%,0%,-8%,-1%,nt,1%
O=c1sc(Nc2ccccc2)nc2ccsc12,?,18µM*,7%,?,1%,12µM*
O=[N+]([O-])c1ccccc1-c1cc(-c2ccccc2O)n[nH]1,?,?,14%,?,3.5µM*,8.5µM*
COc1ccc(NC(=O)COC(=O)c2ccc3c(c2)OCO3)c(OC)c1,nt,25%,nt,10%,nt,nt
Cc1cc(C(=O)N/N=C/c2ccccc2)c(C)o1,3.2µM*,?,?,?,nt,11µM*
COc1ccc(CC(=O)Nc2c(C(=O)N3CCN(c4ccccc4)CC3)oc3ccccc23)cc1OC,-1%,-8%,-5%,?,nt,-1%
O=C(CSc1nccn1-c1ccccc1)Nc1nc2ccccc2s1,nt,nt,nt,nt,nt,24µM*
Cc1ccc(N2CCN(C(=O)N3CCOCC3)CC2)cc1C,0%,1%,-1%,1%,nt,-1%
CNC(=S)N/N=C/c1ccc(-c2cccc(C(=O)O)c2)o1,2.8µM*,?,2.2µM*,?,nt,6.7µM*
COc1ccc(-c2nn(-c3ccccc3)cc2C(=O)Nc2cccc(C(=O)O)c2)cc1[N+](=O)[O-],13%,9%,2%,0%,nt,?
Cc1nc(-c2ccccc2)sc1C(=O)CSc1ccc(Cl)cc1,4%,1%,1%,7%,3%,-12%
COc1ccc2nc(N3CCCCC3)c(/C=C3\SC(=S)NC3=O)cc2c1,-1%,-5%,-3%,-16%,nt,17µM*
Cc1ccc(Cn2nnc(C(=O)Nc3cccc(C)c3C)c2N)cc1,-4%,11%,1%,13%,-11%,2%
COc1cc(/C=C(\C#N)C(=O)Nc2ccc3c(c2)OCCO3)ccc1O,12%,5%,-5%,2%,nt,0.27µM*
Cc1ccccc1-c1nn(-c2ccc(F)cc2F)cc1CNCC(C)O (stereo not given),-10%,-1%,-7%,-2%,nt,-2%
O=C(C1CCN(S(=O)(=O)c2ccccc2[N+](=O)[O-])CC1)N1CCOCC1,4%,-1%,-5%,9%,-4%,1%
O=C(NNC1=NCCCCC1)Nc1ccc(Cl)cc1,?,19%,21%,13%,nt,?
O=C(Nc1ccc(Br)cc1)Nc1ccccc1Cl,?,?,2.2µM*,?,nt,2.7µM*
O=C(COC(=O)c1ccccc1-n1cnnn1)c1ccc(F)cc1,-3%,?,6%,?,nt,6µM*
SMILES,Rab9 promoter act,ELG1 genotoxic,NPC1 prom act,ELG1 DNA repair,SMN2 splice enh,FLuc counter
COc1ccc(C(=O)NCC(=O)OCc2csc(-c3ccccc3)n2)cc1,0%,5%,1%,?,-16%,17µM*
COc1ccc(-c2cc(C(F)(F)F)nc(SCC(=O)NCc3ccc(OC)c(OC)c3)n2)cc1,nt,nt,nt,nt,-22%,3%
COc1cc2c(cc1NC(=O)CSc1ccccn1)oc1ccccc12,?,15%,?,10%,4%,?
COc1ccc(/C=C2\CN(Cc3ccccc3)C/C(=C\c3ccc(OC)cc3OC)C2=O)c(OC)c1,0%,1%,-7%,?,-49%,0%
COc1cc(OC)c(N(C)S(=O)(=O)c2cccc(C(=O)Nc3nc(C)cs3)c2)cc1Cl,-4%,-10%,-1%,18µM*,nt,0%
Nc1ccc(Br)c2cccnc12,-5%,3%,-3%,0%,nt,-2%
Cc1nn(-c2ccccc2)c(Cl)c1/C=N/NC(=O)c1ccco1,2.5µM*,?,3.2µM*,?,22µM*,3.8µM*
COc1cc(/C=C2\SC(=S)N(CCC(=O)Nc3ccccc3O)C2=O)cc(OC)c1OC,1%,3%,11%,7.3µM*,nt,-4%
Cc1ccc(OCCn2ncc3ccccc3c2=O)c(C)c1,12%,5%,5%,2%,nt,-16%
CC(C)OC(=O)CC(=O)CSc1nc2c(cc1C#N)CCCCC2,?,15µM*,14%,?,?,7.6µM*
COc1ccc(NC(=O)c2cc(S(=O)(=O)N3CCCC(C)C3)cn2C)c(OC)c1 (stereo not given),nt,nt,nt,nt,nt,-1%
COc1ccc(Cl)cc1-c1nc(-c2ccc(Br)o2)no1,?,4%,?,?,?,3%
Cc1onc(-c2ccccc2)c1C(=O)Nc1nc2c(s1)CCCC2,-4%,4%,4%,1%,-10%,-2%
Cn1c(=O)n(CCc2ccccc2)c(=O)c2c1nc1n2CCN1Cc1ccco1,-4%,-17%,15%,21µM*,2%,-1%
O=C(COc1ccc(Br)cc1Cl)Nc1ncn[nH]1,nt,nt,nt,nt,?,2.1µM*
CCCCC(c1nnnn1CS(=O)(=O)c1ccc(C)cc1)N1CCN(C)CC1 (stereo not given),-15%,-8%,-2%,9%,-21%,1%
O=S(=O)(Nc1ccc2c(c1)OCO2)c1cccs1,2%,-2%,0%,-1%,-3%,-3%
Cc1ccsc1C(=O)NNC(=O)C1CC=CCC1C(=O)O (stereo not given),-2%,6%,-2%,?,4%,?
Cc1ccc(C(=O)/C=C/c2cn(CN3CCN(C)CC3)c3ccccc23)cc1,?,15µM*,?,?,14%,4.8µM*
COc1ccccc1NC(=O)COC(=O)CNC(=O)c1ccc(OC)c(OC)c1,21%,18µM*,14%,?,5µM*,-1%
Cc1ccc(-c2cc(C(=O)N3N=C(C(F)F)CC3(O)C(F)F)c3ccccc3n2)cc1C (stereo not given),1%,-3%,16%,?,8%,7.6µM*
